# Screening results as filed in PubChem BioAssay.
# HCMV antiviral: blocks human cytomegalovirus replication; HFF cells, HCMV-luciferase reporter, 72 h; active compounds read low; 410,000 compounds, 4.5% hits; AID 1259415; activity change, negative = inhibition, % at 57.5 µM; in the data active = activity change below about -60%; inconclusive = no clear call, values can overlap the other calls; inactive = above about -39%
#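 HFF cells seeded 16 h at 37C, treated with compounds, infected with luciferase-reporter HCMV at MOI 1 PFU/cell; luciferase read at 72 h post infection, normalized to buffer-only and Salinomycin controls.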
# Giardia FBPA inh: Giardia lamblia aldolase inhibition. A8B2U2. purified Giardia FBPA. Potency, µM (highest dose often 59.6 µM), usual class: inhibitors. 290,000 compounds, 0.71% hits. AID 2451; note: nearly all actives have a fitted effect of over 55% in size
# Target sequence (A8B2U2 whole entry, looked up): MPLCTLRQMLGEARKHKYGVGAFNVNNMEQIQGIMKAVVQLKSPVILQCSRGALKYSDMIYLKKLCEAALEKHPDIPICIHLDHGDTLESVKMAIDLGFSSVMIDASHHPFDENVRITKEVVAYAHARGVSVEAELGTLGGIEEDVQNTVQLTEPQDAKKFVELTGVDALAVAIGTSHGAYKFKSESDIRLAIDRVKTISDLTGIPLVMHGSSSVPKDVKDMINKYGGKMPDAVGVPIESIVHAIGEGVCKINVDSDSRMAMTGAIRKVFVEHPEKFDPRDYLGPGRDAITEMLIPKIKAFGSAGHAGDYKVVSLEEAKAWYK
#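 40 nM FBPA preincubated 10 min at RT with compound (up to 57.5 uM final), then substrate plus GAPDH/TPI/NAD/arsenate coupling and diaphorase/resazurin added. Fluorescence read after 20 min at RT, 525/598 nm.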
# Sm TGR block: inhibitors of Schistosoma mansoni thioredoxin glutathione reductase; Q962Y6; purified TGR, DTNB reduction, TNB absorbance 405 nm; Potency, µM (titrated, usually from 114 µM), actives largely listed as inhibitors; 360,000 compounds, 3% hits; AID 485364; note: nearly all actives have a fitted effect of over 60% in size
#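 Kinetic colorimetric format: TGR-catalysed, NADPH-driven DTNB reduction monitored via TNB absorbance. Enzyme dispensed at 20 nM; compound exposure 15 min at room temperature before reaction start.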
# Pf growth 96h: P. falciparum growth inhibition at 96 hours; P. falciparum luciferase reporter growth, 96 h; Potency, µM (highest dose often 28.7 µM), actives largely listed as inhibitors; 320,000 compounds, 6.9% hits; AID 504834
#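 Delayed-death screen, second-generation endpoint: infected erythrocytes, 2% hematocrit, 0.05% parasitemia final; 96 hours at 37 C, 5% CO2; luciferase detection reagent; luminescence decrease equals reduced growth.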
# Pf growth 48h: P. falciparum growth inhibition at 48 hours (one generation); P. falciparum luciferase growth in erythrocytes, 48 h; 310,000 compounds, 5.9% hits; AID 504832; Potency, µM (top dose mostly 28.7 µM), most hits filed as inhibitors
#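 Compounds are pin-transferred into medium, infected erythrocytes (2% hematocrit, 0.1% parasitemia final) are added, and plates sit one parasite generation at 37 C in 5% CO2. Detection reagent is then added and luminescence measured.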
# A number is an active result; 0 = inactive; ? = inconclusive; - = not tested or not shown; ! = not confirmed by another sample; [ ] = another dose, or the depositor's remark. An excerpt weighted towards active compounds, which were near 14% of everything screened. Unless noted, calls come from the whole dose curve; as a rule, active = well fitted curve in the direction sought with a large enough effect; inconclusive = small, poorly fitted or top-dose-only effect, or another doubt; inactive = no such curve, though single readings can be large; an effect the other way counts as inactive or inconclusive.
SMILES,HCMV antiviral,Giardia FBPA inh,Sm TGR block,Pf growth 96h,Pf growth 48h
O=C(CCSCc1ccccc1Cl)NCc1cccs1,0,0,0,?,0
CC(=O)NC(CC(=O)NC(C)c1ccc(Cl)cc1Cl)c1ccccc1 (stereo not given),0,0,0,0,0
COc1ccccc1N1CCN(C(=O)C(CCSC)NS(=O)(=O)c2ccc3c(c2)oc(=O)n3C)CC1 (stereo not given),0,-,0,-,-
C(=NNc1ccc2ccccc2n1)c1ccccn1,-100.9,-,-,-,-
CC(C)(C)C(=O)Cn1ncc(N2CCOCC2)c(Cl)c1=O,0,0,0,0,-
CCN(CC)c1ccc(NC(=O)CNCc2ccccc2Cl)c(C)c1,-102.6,?,0,?,0[0.00184 µM]
O=C(Nc1cccc(S(=O)(=O)NC2=NCCC2)c1)c1ccccc1,0,-,-,-,-
CCN(CC)C1=N/C(=C\c2ccco2)C(=O)N1c1ccccc1,0,0,44.7µM,0,0
Cc1ccsc1C(=O)N1CCCC(C(=O)c2cc(F)ccc2F)C1 (stereo not given),0,0,0,?,?
O=C(CSc1c2c(nc3cc(Cl)ccc13)CCCC2)N1CCN(c2ccccc2)CC1,-78,-,0,-,-
CN(C(=O)C(C)(C)C)c1ccc(OCC(=O)N2CCc3ccccc3C2)cc1,-82,-,0,?,?
Nc1ccccc1Nc1ccccc1,0,0,0,?,0
CN(NC(=O)c1ccc(Cl)cc1)c1nc(-c2ccccc2)nnc1C(F)(F)F,-105,0,0,0,0
CCC(Cc1ccccc1)NC(=O)CCNS(=O)(=O)c1cc(Br)cnc1N (stereo not given),0,-,0,0,0
CCOC(=O)c1cccc(-n2c(C)nc3ccccc3c2=O)c1,0,0,0,9.3µM,0
COCC(=O)Oc1c(S(=O)(=O)c2ccc(C)cc2)c(C)nn1C(C)(C)C,-71,0,?,0,0
COC(=O)c1cc2oc3ccccc3c2n1Cc1nc(-c2ccc(Cl)cc2)oc1C,0,-,0,-,-
CC(/C=C/c1ccccc1)=N\Nc1nc(C)cc(C)n1,0,0,0,10.4µM,?
C=C(C)c1cccc(C(C)(C)NC(=O)Nc2ccc(OC)cc2)c1,0,0,0,?,0[5.75 µM]
Cc1ccccc1C(=O)N/N=C/c1ccc([N+](=O)[O-])s1,-96,0,0,2.1µM,-
C/C(CC(=O)Nc1ccccn1)=N\NC(=O)c1ccc2ccccc2c1,0,0,0,1.9µM,0
Cc1ccc2c(c1)C1(C=CC(=O)C=C1)CC(=O)N2C,-,0,-,-,-
CCCCN(C)C(=O)c1sc2ncn(CC)c(=O)c2c1C,0,0,0,10µM,0
COc1ccc(N2CCN(C(=O)c3[nH]c(C(F)(F)F)nc3-c3ccccc3)CC2)cc1,0,-,-,-,-
CCOC(=O)C1CCCN(C(=O)c2cccc(S(=O)(=O)N(C)c3c(C)n(C)n(-c4ccccc4)c3=O)c2)C1 (stereo not given),-98.6,-,0,0,0
SMILES,HCMV antiviral,Giardia FBPA inh,Sm TGR block,Pf growth 96h,Pf growth 48h
COc1ccc2cc(CN(Cc3cccs3)Cc3nnnn3Cc3ccccc3)c(=O)[nH]c2c1,-99.4,0,0,?,9.28µM
CCC(C)n1c(=O)c2sccc2n2c(CCCC(=O)N3CCC(C(N)=O)CC3)nnc12 (stereo not given),0,-,7.1µM,0,0
Cc1nnc(SCC(=O)NCC2CCCO2)n1-c1ccccc1 (stereo not given),0,0,0,0,0
CC(C)(C)NC(=O)COC(=O)c1ccc(Cl)cc1O,0,0,0,0,0
COc1ccccc1C(=O)NC(=O)CSc1nc(C)cs1,0,-,0,0,0
CCOC(=O)C1=C(NC(=S)NC(=O)c2ccccc2)c2ccccc2CC1C(C)C (stereo not given),-77,0,0,0,?
CCOCCCNC(=O)CCn1ccc2cc(S(=O)(=O)N3CCCC3)ccc21,0,0,0,10µM,?
COc1ccc(NC(=O)Cn2nnc(C(=O)NCCc3ccccc3)c2N)cc1,-64!,0,0,?,0
CCOC(=O)c1cnc(-n2nc(C)cc2C)nc1Nc1ccccc1OC,-,0,0,?,?
CCN1CCc2c(sc(-n3cccc3)c2C(C)NC(=O)Nc2ccccc2C)C1 (stereo not given),-67,-,0,-,-
Cc1cc(C(=O)Nc2c(C)nn(Cc3ccccc3Cl)c2C)no1,0,0,0,0,2.6µM
COc1ccc(NC(=O)CC2CCCCC2)cc1OC,0,0,0,2.6µM,3.3µM
CN1c2cc(O)c(N=NC(N)=O)cc2CC1S(=O)(=O)O (stereo not given),-,-,-,0,0
CCC1=C(OC(=O)N(CC)CC)N2C(=O)OC(=NCCc3c[nH]c4ccccc34)[C@]2(Cc2ccccc2)[C@H]2C1=CC[C@H]1C(=O)NC(=O)[C@H]12,0,0,0,12µM,?
Clc1ccc2nc(-c3cccc(SC4CCCCC4)c3)c(NCc3ccccc3)n2c1,0,-,0,3.7µM,4.15µM
COC(=O)c1ccc(NC(=O)c2c(NCc3ccc(OC)c(OC)c3)sc3c2CCCC3)cc1,-67,-,0,-,-
Oc1ccc(Br)cc1/C=N/N1CCCCC1,0,0,0,0,0
Cc1cnc(C(=O)OCc2nc3ccsc3c(=O)[nH]2)cn1,0,-,0,0,0
CN1CCN(S(=O)(=O)c2ccc(Sc3nnnn3-c3ccccc3)c([N+](=O)[O-])c2)CC1,0,0,7.08µM,?,?
C=CCN1CCc2c(cc(O)c(O)c2Cl)C(c2cccc(C)c2)C1 (stereo not given),-,0,-,-,-
COc1ccc(C(CNC(=O)c2ccc(-c3ccccc3)cc2)N(C)C)cc1OC (stereo not given),0,0,0,?,?
Cc1ccc(NC(=O)C2CCCN(C3=NS(=O)(=O)c4ccccc43)C2)c(O)c1 (stereo not given),0,-,0,14.7µM,11.7µM
O=C(NCCC(=O)N1CCCCC1)c1ccc(Br)cc1,0,-,0,0,0
CCCN1CCN(CC(O)COC(c2ccc(OC)cc2)c2ccc(OC)cc2)CC1 (stereo not given),0,?,0,0,0
Cc1ccc(NC(=O)Cn2c(=O)n(CCCC(=O)NCc3ccc4c(c3)OCO4)c(=O)c3ccccc32)cc1,0,-,0,-,-
SMILES,HCMV antiviral,Giardia FBPA inh,Sm TGR block,Pf growth 96h,Pf growth 48h
O=C(Nc1ncccc1O)c1ccc(Cl)c(S(=O)(=O)N2CCCC2)c1,0,-,-,-,-
COc1ccc(CCN(C)Cc2c(O)ccc3ccccc23)cc1OC,0,0,1.4µM,0,0
CCOC1=C2[C@H](c3ccccc3)N(S(=O)(=O)c3ccc(C)cc3)[C@H](C(C)C)[C@H]2n2c(=O)n(-c3ccccc3)c(=O)n2C1,0,-,-,-,-
CCOc1ccc(CCNS(=O)(=O)c2ccc3c(c2)N(C(C)=O)CCO3)cc1OCC,0,0,0,0,0
C[C@@H](O)[C@H]1C(=O)N2C(C(=O)O)=C(S[C@@H]3CN[C@H](CNS(N)(=O)=O)C3)[C@H](C)[C@H]12,-,-,-,0,0
COC(=O)N(Cc1ccccc1NC(=O)OC(C)(C)C)C(C(=O)NC1CCCC1)C(=O)c1c(C)cc(C)cc1C (stereo not given),0,-,-,-,-
O=C(CCS(=O)(=O)c1ccccc1)Nc1nc2c(s1)COc1ccccc1-2,0,0,31.6µM,?,-
Cc1ccc(S(=O)(=O)N2[C@@H](c3cccc(Cl)c3)C(C(=O)O)=CC[C@H]2c2ccc3c(c2)OCO3)cc1,0,-,0,?,9.28µM
Oc1ccc(O)c2c1C1c3ccccc3C2c2ccccc21,-,0,5.01µM,0,?
